# Results published in PubChem BioAssay (EPA / NIEHS).
# Values joined by “and” are separate entries in the source; they are usually repeats but may differ in a detail not shown here. Identical values can stand only once. Results filed as inconclusive are left out. Active and inactive are the calls of the source. Rule for the calls: active = hit-call score of the fitted dose curve at least 0.9, where 1 is the maximum; inconclusive = response in the unintended direction; inactive = score below 0.9.
# Columns and labels:
# [1] = target: Cytochrome P450 2C19 (Homo sapiens) (UniProt P33261); experiment: NVS_ADME_hCYP2C19: NovaScreen (NVS) CYP450-related Enzyme Activity (ADME) Assay for human CYP2C19 (AID 2283113);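 for AC50: potency for inhibition seen as loss of fluorescent signal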
# In short: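 Chemicals first screened in duplicate at 10 uM against recombinant human enzyme produced in insect cells; confirmed actives then run as concentration series. Fluorogenic substrate turnover read by fluorescence after 1 h, normalised to acetonitrile.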
# [2] = target: rat CYP2A2, Cyp2a2 (gene 24895) (UniProt P15149); experiment: NVS_ADME_rCYP2A2: NovaScreen (NVS) CYP450-related Enzyme Activity (ADME) Assay for rat CYP2A2 (AID 2283116)
# In short: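 Cell-free recombinant rat CYP2A2 activity with fluorogenic substrate, fluorescence read 0.2 h after dosing. Chemicals screened at 10 uM in duplicate, hits then run in concentration-response up to 20 uM; signal loss versus acetonitrile baseline.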
# [3] = target: rat CYP2C11, Cyp2c11 (gene 29277) (UniProt P08683); experiment: NVS_ADME_rCYP2C11: NovaScreen (NVS) CYP450-related Enzyme Activity (ADME) Assay for rat CYP2C11 (AID 2283118)
# In short: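 Cell-free recombinant rat enzyme with fluorescent substrate; readout 0.33 h after dosing, loss of signal versus acetonitrile control. Initial duplicate single-point at 10 uM; actives rerun in concentration series.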
# rat CYP2B1, gene 24300 = experiment: NVS_ADME_rCYP2B1: NovaScreen (NVS) CYP450-related Enzyme Activity (ADME) Assay for rat CYP2B1 (AID 2283117)
# In short: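 Recombinant rat CYP2B1 with fluorogenic substrate, read at 0.75 h. Primary screen in duplicate at 10 uM; compounds meeting threshold (e.g., 30% inhibition) re-run in concentration-response up to 20 uM. Fitted against acetonitrile control.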
# [4] = target: human Beta-secretase (BACE), BACE1 (gene 23621) (UniProt P56817); experiment: NVS_ENZ_hBACE: NovaScreen (NVS) Enzymatic Assay for human Beta-secretase (BACE) (AID 2283140);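 note: hits are inhibitors that reduce fluorescent substrate signal versus DMSO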
# In short: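 Cell-free assay of recombinant Sf9-expressed human BACE with fluorescent substrate, read by fluorescence intensity after 1 h. Primary screen in duplicate at 25 uM; actives then run in concentration series; loss of signal relative to DMSO.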
# [5] = target: human CYP2C9, CYP2C9 (gene 1559) (UniProt P11712); experiment: NVS_ADME_hCYP2C9: NovaScreen (NVS) CYP450-related Enzyme Activity (ADME) Assay for human CYP2C9 (AID 2283108)
# In short: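 Fluorescence readout of CYP2C9 activity (SF9-expressed human enzyme) at 0.75 h. The primary screen used 10 uM in duplicate, with concentration-response follow-up for actives; acetonitrile was the negative control.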
# [6] = target: human AMP-activated Protein Kinase, alpha 1 (AMPKa1), PRKAA1 (gene 5562) (UniProt Q13131); experiment: NVS_ENZ_hAMPKa1: NovaScreen (NVS) Enzymatic Assay for human AMP-activated Protein Kinase, alpha 1 (AMPKa1) (AID 2283130)
# In short: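 Recombinant human AMPKα1 activity was measured cell-free by fluorescent substrate conversion with electrophoretic mobility-shift separation, 1 h after dosing. Duplicate single-point screening was at 25 uM; actives (≥30% inhibition) were retested in concentration-response up to 50 uM.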
# [7] = target: human CYP2D6, CYP2D6 (gene 1565) (UniProt P10635); experiment: NVS_ADME_hCYP2D6: NovaScreen (NVS) CYP450-related Enzyme Activity (ADME) Assay for human CYP2D6 (AID 2283107)
# In short: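 Compounds were first tested in duplicate at 10 uM against recombinant enzyme produced in insect cells, with substrate turnover measured by fluorescence after 1 hour. Decreased signal, referenced to acetonitrile vehicle, was taken as reduced enzyme activity. Active chemicals went on to concentration-response testing.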
# [8] = target: human Caspase 2 (CASP2), CASP2 (gene 835) (UniProt P42575); experiment: NVS_ENZ_hCASP2: NovaScreen (NVS) Enzymatic Assay for human Caspase 2 (CASP2) (AID 2283135)
# In short: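 E. coli-expressed enzyme in a cell-free protease assay, fluorescence read 1 h after dosing. Compounds at 25 uM in duplicate, with concentration-response up to 50 uM for hits; loss of signal against DMSO baseline.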
# [9] = target: human Acid Phosphatase 1 (ACP1), ACP1 (gene 52) (UniProt P24666); experiment: NVS_ENZ_hACP1: NovaScreen (NVS) Enzymatic Assay for human Acid Phosphatase 1 (ACP1) (AID 2283136)
# In short: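 Recombinant enzyme expressed in Sf9 cells, tested cell-free; activity read by fluorescence with electrophoretic mobility shift separation of substrate and product, 1.5 h after dosing. Primary screen in duplicate at 25 uM, actives then run in concentration series; loss of signal versus DMSO.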
# [10] = target: human AKT serine/threonine Kinase 1 (AKT1), AKT1 (gene 207) (UniProt P31749); experiment: NVS_ENZ_hAKT1: NovaScreen (NVS) Enzymatic Assay for human AKT serine/threonine Kinase 1 (AKT1) (AID 2283138)
# In short: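 Recombinant human AKT1 with a specific substrate, product separated by electrophoretic mobility shift, read after 1 h. Compounds at 25 uM in duplicate, then concentration-response up to 50 uM for hits; inhibition relative to DMSO.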
# [11] = target: Cytochrome P450 3A4 (Homo sapiens) (UniProt P08684); experiment: NVS_ADME_hCYP3A4: NovaScreen (NVS) CYP450-related Enzyme Activity (ADME) Assay for human CYP3A4 (AID 2283110)
# In short: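 Compounds were first screened in duplicate at 10 uM against recombinant CYP3A4 produced in insect cells, then actives were run in concentration series. Enzyme activity was measured by fluorescence after 0.33 hour, with acetonitrile as baseline.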
# [12] = target: human CYP4F12, CYP4F12 (gene 66002) (UniProt Q9HCS2); experiment: NVS_ADME_hCYP4F12: NovaScreen (NVS) CYP450-related Enzyme Activity (ADME) Assay for human CYP4F12 (AID 2283111)
# In short: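 Cell-free fluorescence assay of recombinant human CYP4F12 activity on a specific substrate, read 0.5 h after dosing. Primary screen in duplicate at 10 uM, then concentration series for actives; loss of signal fitted against acetonitrile negative control.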
# [13] = target: human Caspase 5 (CASP5), CASP5 (gene 838) (UniProt P51878); experiment: NVS_ENZ_hCASP5: NovaScreen (NVS) Enzymatic Assay for human Caspase 5 (CASP5) (AID 2283137)
# In short: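 Recombinant human caspase 5 expressed in E. coli, fluorogenic substrate, fluorescence read 2 h after dosing. Single-point 25 uM duplicate screen, then concentration-response to maximum 50 uM for actives; DMSO baseline.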
# [14] = target: human Caspase 10 (CASP10), CASP10 (gene 843) (UniProt Q92851); experiment: NVS_ENZ_hCASP10: NovaScreen (NVS) Enzymatic Assay for human Caspase 10 (CASP10) (AID 2283133)
# In short: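 Recombinant human caspase-10 from E. coli, cell-free fluorogenic substrate assay read 1 h after dosing. Primary duplicate screen at 25 uM; hits (e.g. ≥30% inhibition) run singly in concentration-response up to 50 uM, normalised to DMSO.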
# Caspase-3 (Homo sapiens) = Caspase-3 (Homo sapiens) (UniProt P42574); experiment: NVS_ENZ_hCASP3: NovaScreen (NVS) Enzymatic Assay for human Caspase 3 (CASP3) (AID 2283139)
# In short: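 Recombinant human caspase-3 from E. coli with a fluorogenic substrate, read by fluorescence 1 h after dosing. Primary screen in duplicate at 25 uM. Actives (for example ≥30% inhibition) rerun as concentration-response up to 50 uM.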
# Chain of human CYP2C9, CYP2C9 (gene 1559) (P11712 whole entry, looked up): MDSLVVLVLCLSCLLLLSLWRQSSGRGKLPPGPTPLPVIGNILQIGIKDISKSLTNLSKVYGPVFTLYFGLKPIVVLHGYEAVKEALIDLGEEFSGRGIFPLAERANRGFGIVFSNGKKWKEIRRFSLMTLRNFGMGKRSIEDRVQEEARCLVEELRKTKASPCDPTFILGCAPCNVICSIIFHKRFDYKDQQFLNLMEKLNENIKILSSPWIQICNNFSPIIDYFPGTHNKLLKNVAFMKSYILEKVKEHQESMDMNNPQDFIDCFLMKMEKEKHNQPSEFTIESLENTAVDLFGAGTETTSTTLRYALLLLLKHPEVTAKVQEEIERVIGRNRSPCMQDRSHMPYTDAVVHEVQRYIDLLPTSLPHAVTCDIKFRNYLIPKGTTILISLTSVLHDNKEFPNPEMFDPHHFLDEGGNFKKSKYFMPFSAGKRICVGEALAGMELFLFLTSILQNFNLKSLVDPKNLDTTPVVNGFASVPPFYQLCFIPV
# Chain of Cytochrome P450 3A4 (Homo sapiens) (P08684 whole entry, looked up): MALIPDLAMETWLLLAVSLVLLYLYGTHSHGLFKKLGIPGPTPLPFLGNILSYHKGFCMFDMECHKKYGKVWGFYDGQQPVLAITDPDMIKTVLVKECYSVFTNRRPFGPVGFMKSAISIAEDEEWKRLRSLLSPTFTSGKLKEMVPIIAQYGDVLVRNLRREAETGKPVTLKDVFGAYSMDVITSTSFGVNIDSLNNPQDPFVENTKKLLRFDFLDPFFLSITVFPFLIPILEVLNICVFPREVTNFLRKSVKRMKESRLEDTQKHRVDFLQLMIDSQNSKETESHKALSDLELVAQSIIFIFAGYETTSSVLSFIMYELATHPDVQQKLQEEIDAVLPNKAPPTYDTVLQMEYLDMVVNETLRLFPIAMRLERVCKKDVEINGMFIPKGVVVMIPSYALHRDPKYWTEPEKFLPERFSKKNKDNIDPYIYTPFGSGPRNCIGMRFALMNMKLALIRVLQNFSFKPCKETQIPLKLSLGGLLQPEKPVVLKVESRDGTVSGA
# Chain of human Beta-secretase (BACE), BACE1 (gene 23621) (P56817 whole entry, looked up): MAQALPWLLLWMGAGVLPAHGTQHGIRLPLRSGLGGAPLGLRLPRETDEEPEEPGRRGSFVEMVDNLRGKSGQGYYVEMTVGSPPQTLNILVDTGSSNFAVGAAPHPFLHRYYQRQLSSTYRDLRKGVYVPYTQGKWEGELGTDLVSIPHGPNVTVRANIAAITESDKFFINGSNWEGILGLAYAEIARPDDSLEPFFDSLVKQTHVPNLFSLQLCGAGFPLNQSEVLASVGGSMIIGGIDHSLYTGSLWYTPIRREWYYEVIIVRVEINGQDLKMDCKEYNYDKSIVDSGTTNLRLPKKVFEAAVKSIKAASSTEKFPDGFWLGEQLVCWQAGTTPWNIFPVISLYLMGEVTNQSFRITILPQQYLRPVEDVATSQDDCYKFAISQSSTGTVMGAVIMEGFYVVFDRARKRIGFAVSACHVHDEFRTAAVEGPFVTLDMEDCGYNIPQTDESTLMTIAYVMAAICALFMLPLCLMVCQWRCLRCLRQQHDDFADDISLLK
# Chain of rat CYP2C11, Cyp2c11 (gene 29277) (P08683 whole entry, looked up): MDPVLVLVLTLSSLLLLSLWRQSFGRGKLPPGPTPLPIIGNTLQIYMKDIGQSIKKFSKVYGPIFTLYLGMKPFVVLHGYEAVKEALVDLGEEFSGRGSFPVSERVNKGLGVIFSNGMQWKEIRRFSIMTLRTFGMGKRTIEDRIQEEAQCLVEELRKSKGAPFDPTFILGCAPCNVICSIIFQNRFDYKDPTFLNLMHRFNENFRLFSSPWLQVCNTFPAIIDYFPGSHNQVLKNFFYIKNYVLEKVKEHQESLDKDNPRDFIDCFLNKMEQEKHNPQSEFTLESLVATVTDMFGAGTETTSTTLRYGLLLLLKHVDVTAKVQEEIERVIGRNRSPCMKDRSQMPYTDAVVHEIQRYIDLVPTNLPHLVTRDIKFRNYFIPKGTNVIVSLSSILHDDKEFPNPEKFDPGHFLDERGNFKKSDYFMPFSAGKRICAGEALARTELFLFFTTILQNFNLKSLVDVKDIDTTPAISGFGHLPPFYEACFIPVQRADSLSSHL
# Chain of human AMP-activated Protein Kinase, alpha 1 (AMPKa1), PRKAA1 (gene 5562) (Q13131 whole entry, looked up): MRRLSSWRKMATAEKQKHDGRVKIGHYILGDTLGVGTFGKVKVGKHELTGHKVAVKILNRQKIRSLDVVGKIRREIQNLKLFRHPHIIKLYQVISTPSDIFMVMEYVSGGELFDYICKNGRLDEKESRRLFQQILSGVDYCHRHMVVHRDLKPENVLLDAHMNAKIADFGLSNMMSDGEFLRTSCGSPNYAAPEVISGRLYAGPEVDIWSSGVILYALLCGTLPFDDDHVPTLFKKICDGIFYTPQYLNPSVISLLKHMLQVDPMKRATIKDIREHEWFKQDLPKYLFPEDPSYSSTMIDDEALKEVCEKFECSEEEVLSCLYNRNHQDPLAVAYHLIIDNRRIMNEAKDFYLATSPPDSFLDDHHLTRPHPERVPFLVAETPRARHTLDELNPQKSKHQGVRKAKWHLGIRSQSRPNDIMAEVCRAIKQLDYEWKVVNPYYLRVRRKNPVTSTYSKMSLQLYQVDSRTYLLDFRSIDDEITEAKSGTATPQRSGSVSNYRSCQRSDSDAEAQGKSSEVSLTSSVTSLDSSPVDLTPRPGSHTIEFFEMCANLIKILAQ
# Chain of human Caspase 2 (CASP2), CASP2 (gene 835) (P42575 whole entry, looked up): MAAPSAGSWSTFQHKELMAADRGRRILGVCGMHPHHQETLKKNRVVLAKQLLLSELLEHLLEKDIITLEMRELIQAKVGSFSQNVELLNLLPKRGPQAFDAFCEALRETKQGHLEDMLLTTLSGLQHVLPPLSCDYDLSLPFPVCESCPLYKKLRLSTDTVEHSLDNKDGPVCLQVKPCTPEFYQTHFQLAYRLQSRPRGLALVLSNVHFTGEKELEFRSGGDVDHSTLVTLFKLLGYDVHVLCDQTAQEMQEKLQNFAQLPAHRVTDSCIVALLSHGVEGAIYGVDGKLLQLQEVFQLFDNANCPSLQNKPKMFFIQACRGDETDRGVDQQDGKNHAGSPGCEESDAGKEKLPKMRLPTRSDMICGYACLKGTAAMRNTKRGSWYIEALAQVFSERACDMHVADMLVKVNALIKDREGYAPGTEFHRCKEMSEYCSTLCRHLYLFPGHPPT
# Chain of human Acid Phosphatase 1 (ACP1), ACP1 (gene 52) (P24666 whole entry, looked up): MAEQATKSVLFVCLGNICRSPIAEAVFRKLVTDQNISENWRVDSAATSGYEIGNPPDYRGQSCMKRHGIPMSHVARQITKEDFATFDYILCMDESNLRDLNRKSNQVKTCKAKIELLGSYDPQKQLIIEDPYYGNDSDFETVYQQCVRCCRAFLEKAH
# Chain of human CYP2D6, CYP2D6 (gene 1565) (P10635 whole entry, looked up): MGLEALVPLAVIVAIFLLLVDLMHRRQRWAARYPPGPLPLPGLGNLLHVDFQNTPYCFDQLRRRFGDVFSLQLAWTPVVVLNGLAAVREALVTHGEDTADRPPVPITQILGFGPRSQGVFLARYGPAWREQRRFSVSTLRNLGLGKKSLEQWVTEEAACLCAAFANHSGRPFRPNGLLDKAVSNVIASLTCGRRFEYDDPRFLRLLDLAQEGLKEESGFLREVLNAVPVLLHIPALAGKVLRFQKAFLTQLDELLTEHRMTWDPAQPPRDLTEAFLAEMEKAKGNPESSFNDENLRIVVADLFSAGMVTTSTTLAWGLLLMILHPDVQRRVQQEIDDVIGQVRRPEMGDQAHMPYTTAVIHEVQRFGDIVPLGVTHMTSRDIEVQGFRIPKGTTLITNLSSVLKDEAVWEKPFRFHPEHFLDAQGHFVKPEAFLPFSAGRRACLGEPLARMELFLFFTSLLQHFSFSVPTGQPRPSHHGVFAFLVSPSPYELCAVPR
# Chain of rat CYP2A2, Cyp2a2 (gene 24895) (P15149 whole entry, looked up): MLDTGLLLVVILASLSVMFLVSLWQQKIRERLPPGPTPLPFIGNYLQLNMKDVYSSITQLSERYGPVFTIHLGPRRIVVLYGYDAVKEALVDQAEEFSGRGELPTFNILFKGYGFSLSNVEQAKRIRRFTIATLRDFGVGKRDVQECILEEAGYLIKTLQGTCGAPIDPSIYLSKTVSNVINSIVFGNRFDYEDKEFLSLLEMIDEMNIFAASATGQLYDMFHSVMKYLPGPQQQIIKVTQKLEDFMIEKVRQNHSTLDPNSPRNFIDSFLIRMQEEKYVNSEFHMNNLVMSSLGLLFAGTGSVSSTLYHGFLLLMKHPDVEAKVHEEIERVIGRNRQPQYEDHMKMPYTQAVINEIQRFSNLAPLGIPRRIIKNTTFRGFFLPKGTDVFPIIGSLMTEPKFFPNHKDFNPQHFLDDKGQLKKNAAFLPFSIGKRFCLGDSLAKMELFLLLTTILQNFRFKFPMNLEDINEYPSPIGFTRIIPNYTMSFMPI
# Chain of human CYP4F12, CYP4F12 (gene 66002) (Q9HCS2 whole entry, looked up): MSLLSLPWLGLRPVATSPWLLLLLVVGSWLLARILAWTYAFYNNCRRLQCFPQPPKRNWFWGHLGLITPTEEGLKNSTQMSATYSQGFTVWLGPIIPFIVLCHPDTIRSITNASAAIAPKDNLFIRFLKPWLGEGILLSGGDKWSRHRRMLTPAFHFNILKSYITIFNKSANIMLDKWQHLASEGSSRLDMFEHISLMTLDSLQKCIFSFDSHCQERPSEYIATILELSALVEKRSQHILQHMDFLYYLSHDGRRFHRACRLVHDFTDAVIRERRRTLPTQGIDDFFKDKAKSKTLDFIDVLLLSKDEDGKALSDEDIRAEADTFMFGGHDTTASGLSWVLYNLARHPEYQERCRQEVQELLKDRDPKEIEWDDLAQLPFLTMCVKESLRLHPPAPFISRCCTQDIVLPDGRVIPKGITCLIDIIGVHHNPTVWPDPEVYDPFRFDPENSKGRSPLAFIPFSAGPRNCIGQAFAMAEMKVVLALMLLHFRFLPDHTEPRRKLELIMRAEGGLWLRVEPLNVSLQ
# Chain of Caspase-3 (Homo sapiens) (P42574 whole entry, looked up): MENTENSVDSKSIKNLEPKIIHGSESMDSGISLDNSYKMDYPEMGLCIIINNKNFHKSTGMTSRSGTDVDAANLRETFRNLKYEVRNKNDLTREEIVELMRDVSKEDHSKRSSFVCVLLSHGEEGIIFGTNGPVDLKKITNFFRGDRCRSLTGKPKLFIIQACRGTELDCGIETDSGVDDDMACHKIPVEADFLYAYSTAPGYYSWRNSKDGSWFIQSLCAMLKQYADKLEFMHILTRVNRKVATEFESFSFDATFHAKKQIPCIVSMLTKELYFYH
compound,measurement,setting,value
C[C@]12CCC(=O)C=C1CC[C@@H]1[C@@H]2CC[C@@]2(C)[C@H]1CC[C@]2(C)O,AC50,[1],9.15 µM (active)
same,AC50,[2],5.45 µM (active)
same,AC50,[3],3.82 µM (active) and 2.41 µM (active) and 2.57 µM (active)
ClC(Cl)=C(c1ccc(Cl)cc1)c1ccc(Cl)cc1,outcome,[1],inactive
same,outcome,[2],inactive
same,outcome,"rat CYP2B1, gene 24300",inactive
same,outcome,[4],inactive
O=S(=O)(O)C(F)(F)C(F)(F)C(F)(F)C(F)(F)C(F)(F)C(F)(F)F,AC50,[5],0.0791 µM (active)
same,outcome,[6],inactive
same,AC50,[4],1.85 µM (active)
CC(c1ccc(O)cc1)(c1ccc(O)cc1)c1ccc(O)cc1,AC50,[1],1.73 µM (active)
O=C(N[C@H]1CN2CCC1CC2)c1cc2ccoc2cn1,AC50,[7],2.09 µM (active)
same,outcome,[8],inactive
CC(C)(O)C(=O)Nc1ccc([N+](=O)[O-])c(C(F)(F)F)c1,outcome,[5],inactive
same,AC50,[1],3.49 µM (active)
CN(C)CCO,outcome,[1],inactive
CC1=C2C[C@H]3[C@@H](CC=C4C[C@@H](O)CC[C@@]43C)[C@@H]2CC[C@]12O[C@@H]1C[C@H](C)CN[C@H]1[C@H]2C,outcome,[6],inactive
same,outcome,[9],inactive
Cc1ccccc1CO[C@@H]1C[C@@]2(C(C)C)CC[C@]1(C)O2,outcome,[10],inactive
Cc1cccc(C)c1N,outcome,[11],inactive
same,outcome,[4],inactive
Nc1ccc(-c2ccc(N)cc2)cc1,AC50,[5],10 µM (active)
same,AC50,[1],8.09 µM (active)
same,outcome,[8],inactive
Cc1ccc(O)c(C)c1,outcome,[12],inactive
same,outcome,[4],inactive
CCCN(CCC)N=O,outcome,[6],inactive
O=C(O)C(F)(F)C(F)(F)C(F)(F)C(F)(F)C(F)(F)C(F)(F)C(F)(F)C(F)(F)F,AC50,[5],0.643 µM (active)
same,AC50,[6],36.7 µM (active)
same,outcome,[9],inactive
same,AC50,[13],12.8 µM (active)
same,AC50,[4],10.7 µM (active)
CC(C)C(=O)OCC(C)(C)C(OC(=O)C(C)C)C(C)C (stereo unspecified),AC50,[12],6.26 µM (active)
same,outcome,[6],inactive
Cc1cc2c3c(c1)C(c1ccccc1)=N[C@@H](NC(=O)c1ccncc1)C(=O)N3CC2,outcome,[11],inactive
Clc1ccc(C(Cl)(Cl)Cl)cc1,outcome,[14],inactive
CCC(C)(c1ccc(O)cc1)c1ccc(O)cc1,AC50,[5],6.47 µM (active)
same,outcome,[11],inactive
same,AC50,[1],4.4 µM (active)
same,AC50,[4],11.2 µM (active)
CCCCCCOC(=O)c1ccccc1C(=O)OCCCCCC,outcome,[4],inactive
CC(C)(c1ccccc1)c1ccc(O)cc1,outcome,[7],inactive
same,AC50,[5],10 µM (active)
same,outcome,[11],inactive
same,outcome,Caspase-3 (Homo sapiens),inactive
same,AC50,[4],20.3 µM (active)
